{"source": "PubChem BioAssay AID2717", "about": "(Broad Institute, 2010)", "note": "Several values for one entry are separate records, joined by “and”; a condition that tells them apart may be missing. Equal values may be shown once. About 3,200 (1.1%) of roughly 300,000 compounds were called active. The sample holds actives, similar compounds and a random draw of the others, so the mix is not that of the screen. Rule as the data show it: active = inhibition above about 75%; inconclusive = no clear call, values can overlap the other calls; inactive = below that; tested in HMLE shEcad cells.", "data": [{"assay": "growth suppression of cancer stem-like cells – cell-based, luminescence, primary screen (AID 2717)", "details": "cancer stem cell-like cells viability, at 7.5 µM, stronger effect = higher value", "values": [{"smiles": "C=CCCC(=O)Nc1nc(C)c(-c2csc(Nc3ccc(Cl)cc3)n2)s1", "inhibition": "99% (active)"}, {"smiles": "O=C1C=C(c2ccnc3cc(Cl)ccc23)C[C@@H](c2ccc3c(c2)OCO3)C1", "inhibition": "6.37% (inactive)"}, {"smiles": "CCOC(=O)c1cnc(-n2nc(C)cc2C)nc1NNc1cc(C)nc(-c2ccccc2)n1", "inhibition": "101% (active)"}, {"smiles": "COc1ccc(S(=O)(=O)N(C)C[C@H]2Oc3ccc(NS(=O)(=O)c4cccs4)cc3CC(=O)N([C@H](C)CO)C[C@H]2C)cc1", "inhibition": "-7.45% (inactive)"}, {"smiles": "O=C(NNS(=O)(=O)c1c(F)cc(F)c(Cl)c1F)C12CC3CC(CC(C3)C1)C2", "inhibition": "-12.7% (inactive)"}, {"smiles": "Cn1nnnc1SCC(=O)Nc1cccc(S(=O)(=O)N2CCCCC2)c1", "inhibition": "1.58% (inactive)"}, {"smiles": "CC(C)(C)OC(=O)NCCCCCNC(=O)c1[nH]cnc1C(=O)Nc1nccs1", "inhibition": "0.813% (inactive)"}, {"smiles": "CC(C)COc1ccc(C(=O)NNC(=O)CCC(=O)c2cccs2)cc1", "inhibition": "-16.7% (inactive)"}, {"smiles": "Oc1c(Cl)cc(Cl)c(Cl)c1Cc1c(O)c(Cl)cc(Cl)c1Cl", "inhibition": "99.3% (active)"}, {"smiles": "O=C(CC1NCCc2ccccc21)Nc1cccc(Cl)c1", "note": "(configuration not stated)", "inhibition": "7.22% (inactive)"}, {"smiles": "O=C(NCCC1=CCCCC1)c1ccc(-n2cncn2)cc1", "inhibition": "-10.8% (inactive)"}, {"smiles": "CC/C(=N\\NC(=S)NC(C)C)c1ccc(OC(F)F)cc1", "inhibition": "2.7% (inactive)"}, {"smiles": "CN(C)CCNC(=O)c1[nH]nc2c1CCc1ccccc1-2", "inhibition": "-15.5% (inactive)"}, {"smiles": "COc1ccccc1-c1sc2ccccc2c1-c1ccc(C(C)=O)cc1", "inhibition": "29.6% (inactive)"}, {"smiles": "CC(C)(C)OC(=O)CNC(=O)c1[nH]cnc1C(=O)N[C@@H](CCCCN)C(=O)OC(C)(C)C", "inhibition": "-4.68% (inactive)"}, {"smiles": "COc1ccccc1-c1sc2ccccc2c1-c1ccc(Br)nc1", "inhibition": "31.6% (inactive)"}, {"smiles": "COC(=O)Cc1[nH]n(-c2nc3ccccc3s2)c(=O)c1C(C)=Nc1ccc(OC)cc1", "inhibition": "32.2% (inactive)"}, {"smiles": "COc1ccc(OC)c(NC(=O)COC(=O)Cc2ccsc2)c1", "inhibition": "-8.27% (inactive)"}, {"smiles": "CC(=O)Nc1ccc(C(=O)NNC(=O)CCCCC(=O)NNC(=O)c2ccc(NC(C)=O)cc2)cc1", "inhibition": "0.726% (inactive)"}, {"smiles": "COc1ccc2c(c1OC)C(=O)OC2Nc1nc(-c2ccccc2)cs1", "note": "(configuration not stated)", "inhibition": "126% (active)"}, {"smiles": "O=C(O)/C=C/c1cn(Cc2ccccc2)nc1-c1cccs1", "inhibition": "-3.63% (inactive)"}, {"smiles": "CC(=O)c1sc(NC(=O)CCN2C(=O)C3CC=CCC3C2=O)nc1-c1ccccc1", "note": "(configuration not stated)", "inhibition": "-4.39% (inactive)"}, {"smiles": "CCN(CC)CC(=O)c1c[nH]c2ccc(OC)cc12", "inhibition": "3.22% (inactive)"}, {"smiles": "Oc1ccccc1C1=NN(c2ccccc2)C(c2ccccc2)C1", "note": "(configuration not stated)", "inhibition": "84.6% (active)"}, {"smiles": "COc1ccc(-c2oc(/N=C/N3CCCC3)c(C#N)c2-c2ccc(OC)cc2)cc1", "inhibition": "-4.12% (inactive)"}, {"smiles": "CN=C(Nc1cccc(S(=O)(=O)N2CCOCC2)c1)c1ccccc1", "inhibition": "-5.3% (inactive)"}, {"smiles": "O=C(/C=C/c1ccc2c(c1)OCCO2)c1ccc(O)cc1", "inhibition": "19.1% (inactive)"}, {"smiles": "CCCc1cc(=O)[nH]c(SCC(=O)c2cc(C)n(CCC)c2C)n1", "inhibition": "-3.32% (inactive)"}, {"smiles": "COc1cc(/C=C/C(=O)OCC(=O)NC2CC2)cc(OC)c1OC", "inhibition": "1.1% (inactive)"}, {"smiles": "O=C(COC(=O)c1n[nH]c2ccccc12)Nc1ccccc1Br", "inhibition": "-14% (inactive)"}, {"smiles": "COc1ccc(S(=O)(=O)N2CCN(c3cnccn3)CC2)cc1", "inhibition": "7% (inactive)"}, {"smiles": "O=C(NCCN1CCOCC1)c1ccc(/C=C2\\Sc3ccccc3N(Cc3ccc(F)cc3)C2=O)cc1", "inhibition": "33.7% (inactive)"}, {"smiles": "CNC[C@H]1Oc2c(NC(=O)C3CCCCC3)cccc2C(=O)N([C@H](C)CO)C[C@@H]1C", "inhibition": "1.2% (inactive)"}, {"smiles": "COc1cc(OC)cc(C(=O)N[C@H](C(=O)NNC(=O)c2ccc(Br)cc2)C(C)C)c1", "inhibition": "-10.3% (inactive)"}, {"smiles": "CC1(C)C=C2[C@H]3CC[C@@H]4[C@@]5(C)CCC(=O)C(C)(C)[C@@H]5CC[C@@]4(C)[C@]3(C)CC[C@@]2(C(=O)O)CC1", "inhibition": "107% (active)"}, {"smiles": "COc1ccc(C(=O)OCc2cc(=O)n3ccsc3n2)cc1F", "inhibition": "-8.98% (inactive)"}, {"smiles": "O=C(CSc1nnc(-c2ccncc2)o1)Nc1cccc(Cl)c1", "inhibition": "7.36% (inactive)"}, {"smiles": "COc1ccc2sc(-c3ccc(N(C)C)cc3)c(-c3ccc4cc[nH]c4c3)c2c1", "inhibition": "83.3% (active)"}, {"smiles": "Cc1ccc(S(=O)(=O)Nc2nc(CN3CCOCC3)nc3sc(C)c(C)c23)cc1", "inhibition": "-7.69% (inactive)"}, {"smiles": "O=C(CC1Nc2ccccc2NC1=O)Nc1ccccc1", "note": "(configuration not stated)", "inhibition": "100% (active)"}, {"smiles": "Cc1cccc(NC(=O)c2sc(-c3ccccc3)nc2-c2ccc([N+](=O)[O-])cc2)c1", "inhibition": "12.3% (inactive)"}, {"smiles": "FC(F)(F)c1cccc(NC(=S)Nc2cccc(Cl)c2)c1", "inhibition": "52.9% (inactive)"}, {"smiles": "O=C(COc1ccccc1F)NNC(=O)c1cc(Br)ccc1Cl", "inhibition": "7.13% (inactive)"}, {"smiles": "COc1ccc(S(=O)(=O)NC(C)C(=O)Nc2cccc([N+](=O)[O-])c2)cc1", "note": "(configuration not stated)", "inhibition": "-2.67% (inactive)"}, {"smiles": "Oc1c(CN2CCN(c3ccc(F)cc3)CC2)cc(Cl)c2cccnc12", "inhibition": "138% (active)"}, {"smiles": "COc1ccc(S(=O)(=O)N2CCCCCC2)cc1NC(=O)Cc1ccc(OC)c(OC)c1", "inhibition": "-7.41% (inactive)"}, {"smiles": "Cc1ccc(NC(=O)c2ccc(Cl)nc2)cc1S(=O)(=O)N1CCOCC1", "inhibition": "33.6% (inactive)"}, {"smiles": "C[C@]12C=CC(=O)C=C1CC[C@@H]1[C@@H]2C(=O)C[C@@]2(C)[C@H]1CC[C@]2(O)C(=O)CO", "inhibition": "-3.96% (inactive) and -10.9% (inactive)"}, {"smiles": "COc1ccc(C(=O)C(C)OC(=O)c2cccc(S(=O)(=O)Nc3c(C)n(C)n(-c4ccccc4)c3=O)c2)cc1", "note": "(configuration not stated)", "inhibition": "-12.3% (inactive)"}, {"smiles": "Cc1ccccc1NC(=O)CSC(=O)c1ccccc1", "inhibition": "-3.3% (inactive)"}, {"smiles": "COc1cc2c(-c3ccc4c(c3)OCO4)c(-c3ccsc3)oc(=O)c2cc1OC", "inhibition": "8.35% (inactive)"}, {"smiles": "CCCCCCc1ccc(O)cc1O", "inhibition": "-10.2% (inactive)"}, {"smiles": "Cc1ccc(/C=N/NC(=O)COc2ccccc2-c2ccccc2)cc1", "inhibition": "114% (active)"}, {"smiles": "O=C1c2ccccc2NC(c2ccc(-c3cccc(Cl)c3)o2)N1O", "note": "(configuration not stated)", "inhibition": "85.5% (active)"}, {"smiles": "O=C(NCCc1ccccc1)C1CCN(S(=O)(=O)c2ccc(Br)s2)CC1", "inhibition": "-3.18% (inactive)"}, {"smiles": "CC1CCCCN1CCCNc1ccc(C(CC(N)=O)NC(=O)c2ccccc2)cc1[N+](=O)[O-]", "note": "(configuration not stated)", "inhibition": "6.07% (inactive)"}, {"smiles": "O=C1C=C(c2ccc(Cl)cc2)C(=O)N1Nc1ccccc1", "inhibition": "107% (active)"}, {"smiles": "O=C1CCC/C=C/C[C@@H](CC(=O)N(CCO)Cc2ccccc2)C(=O)NC[C@H](c2ccccc2)O1", "inhibition": "-5.63% (inactive)"}, {"smiles": "Cc1cccc(N(CC(=O)N=Nc2c(O)[nH]c3ccccc23)S(C)(=O)=O)c1C", "inhibition": "-17.4% (inactive)"}, {"smiles": "COc1ccc(-c2nc3cnccn3c2NC(C)(C)CC(C)(C)C)cc1O", "inhibition": "0.145% (inactive)"}, {"smiles": "Cc1cc(C)c(NC(=O)C[N+](C)(C)CC(O)COc2cccc3ccccc23)c(C)c1", "note": "(configuration not stated)", "inhibition": "-3.82% (inactive)"}, {"smiles": "Cc1cc(C)c(CN2CCN(C(=O)Cn3ccc(NC(=O)OCc4ccccc4)nc3=O)CC2)c(C)c1", "inhibition": "-17.4% (inactive)"}, {"smiles": "CSc1ncccc1C(=O)Nc1cccc(S(=O)(=O)N2CCOCC2)c1", "inhibition": "-12.8% (inactive)"}, {"smiles": "COc1ccc2c(c1)CCNC2Cc1ccc(OC)c(O)c1", "note": "(configuration not stated)", "inhibition": "10.2% (inactive)"}, {"smiles": "CCOc1ncccc1C(=O)Nc1ccc2c(c1)OCCO2", "inhibition": "-12.8% (inactive)"}, {"smiles": "CCN1CCN(C(c2cccnc2)c2cc(Cl)c3cccnc3c2O)CC1", "note": "(configuration not stated)", "inhibition": "77.7% (active)"}, {"smiles": "O=C(CN1C(=O)c2ccc([N+](=O)[O-])cc2C1=O)Nc1nnc(C2CC2)s1", "inhibition": "-20.4% (inactive)"}, {"smiles": "O=C(NCc1ccc2c(c1)OCO2)c1c(-c2ccsc2)sc2ccccc12", "inhibition": "58.2% (inactive)"}, {"smiles": "COc1ccc(Cc2nnc(N/N=C/c3ccccc3O)[nH]c2=O)cc1OC", "inhibition": "106% (active)"}, {"smiles": "S=C(Nc1cccc(Cl)c1)Nc1ccc2c(c1)OCCO2", "inhibition": "4.65% (inactive)"}, {"smiles": "C[C@H](NS(=O)(=O)c1ccc(Cl)cc1)C(=O)OCC(=O)N1CCOCC1", "inhibition": "17.5% (inactive)"}, {"smiles": "COc1ccc(NC(=O)CNc2cc(S(=O)(=O)N3CCOCC3)ccc2N2CCOCC2)c(OC)c1", "inhibition": "6.36% (inactive)"}, {"smiles": "C/C(N)=C(/C#N)C(=O)COC(=O)c1cc(-c2ccccc2)nc2ccc(Br)cc12", "inhibition": "-0.788% (inactive)"}, {"smiles": "Cc1ccc(S(=O)(=O)N2CCCCC2)cc1NC(=O)CCNC(=O)c1ccccc1", "inhibition": "-6.19% (inactive)"}, {"smiles": "CC1(C)CC[C@]2(C(=O)O)CC[C@]3(C)C(=CCC4[C@@]5(C)CC[C@H](O)C(C)(C)C5[C@H](O)C[C@]43C)[C@@H]2C1", "note": "(some centres not stated)", "inhibition": "-4.41% (inactive)"}, {"smiles": "CCC1(CC)Cc2ccccc2-c2nc3ccccc3c(=O)n21", "inhibition": "1.88% (inactive)"}, {"smiles": "COc1cccc(OCC(=O)Nc2ccccc2C(N)=O)c1", "inhibition": "-7.15% (inactive)"}, {"smiles": "Cc1csc(NC(=O)NC2(C(F)(F)F)Oc3ccccc3O2)n1", "inhibition": "36.6% (inactive)"}, {"smiles": "CCN(C[C@H]1N[C@@](CC)(C(=O)OC)[C@H]2C(=O)N(Cc3ccccc3)C(=O)[C@@H]12)S(=O)(=O)c1ccc(C(F)(F)F)cc1", "inhibition": "44.8% (inactive)"}, {"smiles": "COc1ccc2c(c1)c1ncn(Cc3ccccn3)c(=O)c1n2C", "inhibition": "-14.9% (inactive)"}, {"smiles": "COc1cccc(-c2cc3nc4c(c(N5CCC6(CC5)OCCO6)n3n2)CCCC4)c1", "inhibition": "90.5% (active)"}, {"smiles": "COC(=O)c1sc(-c2ccc(C(C)(C)C)cc2)cc1NC(=O)/C=C/C(=O)O", "inhibition": "119% (active)"}, {"smiles": "COc1ccc(-c2c(C#Cc3ccccc3)c3ccccc3n2C)cc1", "inhibition": "3.8% (inactive)"}, {"smiles": "CCOc1cccc(/C=C/c2ccc3ccccc3n2)c1OC(C)=O", "inhibition": "64.6% (inactive)"}, {"smiles": "COc1ccc2[nH]c(=S)cc(C)c2c1", "inhibition": "-16.3% (inactive)"}, {"smiles": "CCCCn1c(N)c(N(CCOC)C(=O)CSCC(=O)Nc2cccc(C)c2)c(=O)[nH]c1=O", "inhibition": "-17.7% (inactive)"}, {"smiles": "Cc1cc(NC(=O)CSc2ncc(C(F)(F)F)cc2Cl)no1", "inhibition": "-11.1% (inactive)"}]}]}
